From publication PMC4552634, “A New Set of Chemical Starting Points with Plasmodium falciparum Transmission-Blocking Potential for Antimalarial Drug Discovery” (PLoS ONE, 2015)
The campaign covered roughly 13,000 compounds. About 3,200 (25%) showed an effect of 50% or more. Some of the results follow.

The compounds below were run on P. falciparum stage V gametocytes. Conditions: 48 h, 5 µM; inhibitor.
Set-up: BacTiter-Glo ATP luminescence viability of purified stage V gametocytes in 384-well plates, per cent inhibition versus DMSO

| Structure (SMILES) | % Inhibition [%] |
| --- | --- |
| CC1(C)N=C(N)N=C(N)N1OCOc1cc(Cl)c(Cl)cc1Cl [TCMDC-131783] | 42.76 |
| O=C(N/N=C/c1nc2ccccc2[nH]1)c1cccc([N+](=O)[O-])c1 [TCMDC-125792] | 11.6 |
| CC1CN(c2ccc3occ(C(=O)Nc4ccc(-c5ccncc5)c(Cl)c4)c3c2)CC(C)N1C (stereo not shown) [TCMDC-141360] | 38.63 |
| Cc1cc(N[C@@H](Cc2ccccc2)C(=O)NCCOc2ccccc2)nc(NCCc2ccccc2)n1 [TCMDC-134869] | 38.23 |
| O=S(=O)(NCCN1CCCC1)c1ccc(-c2cccc(CNCc3ccc(F)cc3)c2)s1 [TCMDC-132273] | 98.81 |
| CS(=O)(=O)CCNc1nccc(N2CCc3ncnc(Nc4ccc(OCc5cccc(F)c5)c(Cl)c4)c3C2)n1 [TCMDC-135425] | 8.296 |
| c1ccc(CCNc2nc(NCC(c3ccccc3)c3ccccc3)c3[nH]cnc3n2)cc1 [TCMDC-131858] | -2.796 |
| CCNc1cc(C)nc(Nc2ccc(NC(=O)c3ccc(OC)c(OC)c3)cc2)n1 [TCMDC-124987] | 8.373 |
| COc1cc(Cc2c(C)nc3nc(N)nc(N)c3c2C)c(Br)c(OC)c1OC [TCMDC-137644] | 1.652 |
| CC(C)Cn1c(N)cc(=O)n(C)c1=O [TCMDC-123470] | 3.426 |
| O=C(/C=C/c1ccc(Cl)c(Cl)c1)NCCCCCN1CCC(CCNC(=O)c2snnc2-c2ccccc2)CC1 [TCMDC-140007] | -18.32 |
| O=C(NC1CCC(N2CCC(c3ccccc3C(F)(F)F)CC2)CC1)c1cc2ccccc2[nH]1 (stereo not drawn) [TCMDC-132895] | -39.86 |
| C=CCn1c(=N)c(C(=O)NCc2ccc(F)cc2)cc2c(=O)n3cccc(C)c3nc21 [TCMDC-125128] | 82.89 |
| COc1ccccc1N1CCN(C(C(=O)NCc2ccc3c(c2)OCO3)c2ccc3c(c2)OCCCO3)CC1 (stereo not shown) [TCMDC-135675] | -10.78 |
| NC(=NCc1ccccc1Cl)NCCc1c[nH]c2ccccc12 [TCMDC-138012] | -46.58 |
| Cc1nc2ccc3ccc(CN(C)c4ccc(C(=O)N[C@@H](CCC(=O)O)C(=O)O)cc4)cc3c2c(=O)[nH]1 [TCMDC-138089] | 24.11 |

| Structure (SMILES) | % Inhibition [%] |
| --- | --- |
| Cc1cc(N[C@@H](CC(C)C)C(=O)NCc2cccc(F)c2)nc(NCCc2ccccc2)n1 [TCMDC-134870] | 54.62 |
| CCCCC(=O)Nc1nc2ccc([N+](=O)[O-])cc2s1 [TCMDC-123686] | -7.174 |
| O=S(=O)(Nc1cccc(CCN2CCC(N3CCCCC3)CC2)c1)c1ccc(Cl)cc1 [TCMDC-134065] | 22.65 |
| CC(C)CNC(=O)c1ccc(-c2cccc(CN3CCC(N4CCCC4)CC3)c2)nc1 [TCMDC-134223] | 24.52 |
| CN(C)Cc1cccc(-c2ccc(Nc3nccc(NCC(O)c4ccccc4)n3)cc2)c1 (stereo not shown) [TCMDC-136470] | 73.29 |
| Oc1ccc(CCNc2nc(NCCCOc3ccccc3-c3ccc(C(F)(F)F)cc3)nc(N3CCNCC3)n2)cc1 [TCMDC-134139] | 56.06 |
| CCCN1CCc2c(sc3nc(SCC(=O)Nc4ccc(C)cc4)n(-c4ccc(C)cc4)c(=O)c23)C1 [TCMDC-125451] | 5.583 |
| COCCOc1ccc(Nc2nccc(-c3c(-c4cccc(NC(=O)c5c(F)cccc5F)c4)nn4ccccc34)n2)cc1Cl [TCMDC-135955] | -12.66 |
| CN1CCN(Cc2ccc(-c3ccc4c(Nc5cc(O)c(Cl)cc5F)ccnc4c3)o2)CC1 [TCMDC-138446] | 74.65 |
| O=C(CN1CCN(S(=O)(=O)C=Cc2ccccc2)CC1)Nc1cc(C(F)(F)F)ccc1Cl [TCMDC-124538] | -9.823 |
| O=C(NC1CCCCC1)N(Cc1ccc(-c2cccc(CNCc3ccc4c(c3)OCO4)c2)cc1)C1CCN(Cc2ccccc2)CC1 [TCMDC-140640] | 55.3 |
| COc1ccc(-c2ccc(NC(=O)c3ccccc3)cc2)cc1CN1CCCN(C)CC1 [TCMDC-132535] | 93.82 |
| CCc1ccc(N2C(N)=NC(N)=NC2(C)C)cc1 [TCMDC-137714] | 18.99 |
| CCCCNCc1ccc(-c2nc(CN(Cc3ccc(Cl)c(Cl)c3)S(=O)(=O)c3ccc(NC(C)=O)cc3)cs2)cc1 [TCMDC-141597] | 93.87 |
| CCNc1cc(C(=O)NC(Cc2ccccc2)C(O)CNC(C)(C)CCCC(C)C)c(F)c(N2CCCS2(=O)=O)c1 (stereo not drawn) [TCMDC-135210] | 12.17 |
